# Literature values, collected in PubChem BioAssay AID977611.
# About 3,900 (100%) of roughly 3,900 compounds were called active. Cut-off not given; nearly all actives show Kd up to about 4200 µM. So high a share suggests a set chosen from earlier hits. Some of the results follow. Where a SMILES comes first, the peptide text is derived from it. Non-standard residues stand in square brackets, D forms with d. Square brackets hold non-standard residues; d marks the D form. Residues, ends and D or L forms follow the SMILES beside them. Peptide text beside a SMILES is read from it. [ ]: non-standard residue; d: D form. Orn(CH(NH2)2) = NC(N)NCCC[C@H](N)C(=O)O; Leu(ol) = CC(C)C[C@H](N)CO
# Test: PubChem AID 977611
# Settings: PDB protein-ligand complexes, literature Kd
compound,measurement,setting,value
CC(C)[C@H](NC(=O)[C@H](CCC(=O)O)NC(=O)[C@H](C)NC(=O)[C@H](Cc1ccc(O)cc1)NC(=O)[C@H](CO)NC(=O)[C@@H]1CCCN1C(=O)[C@@H]1CCCN1C(=O)[C@H](C)NC(=O)[C@@H](N)CCC(=O)O)C(=O)O (H-EAPPSYAEV-OH),Kd,"protein: 3rd WW domain of Human Nedd4, PDB entry 4n7h",3.3 µM (active)
CSCC[C@H](NC(=O)[C@@H]1CCCN1C(=O)[C@@H](NC(=O)[C@H](CCCNC(N)N)NC(=O)[C@H](CO)NC(=O)CN)[C@@H](C)O[P+](O)(O)O)C(=O)N[C@@H](Cc1ccc(O)cc1)C(=O)NCC(=O)O (HELM PEPTIDE1{G.S.[NC(N)NCCC[C@H](N[*:1])C(=O)[*:2]].[C[C@@H](O[P+](O)(O)O)[C@H](N[*:1])C(=O)[*:2]].P.M.Y.G}$$$$V2.0),Kd,"protein: RNA polymerase-associated protein RTF1 homolog, PDB entry 4l1u",5.45 µM (active)
CC(C)C[C@@H](CO)NC(=O)[C@H](CO)NC(=O)[C@H](CCCNC(N)N)NC(=O)[C@H](CC(C)C)NC(=O)[C@H](CO)NC(=O)[C@H](C)NC(=O)[C@H](CC(C)C)NC(=O)[C@@H]1CCCN1C(=O)[C@H](Cc1ccc(O)cc1)NC(=O)[C@H](CC(C)C)NC(=O)[C@@H](N)CCC(=O)O (H-ELYPLASL[Orn(CH(NH2)2)]S[Leu(ol)]),Kd,"protein: ALIX, PDB entry 2r05",7 µM (active)
CC(C)C[C@H](NC(=O)[C@H](CC(C)C)NC(=O)[C@H](CCCNC(N)N)NC(=O)[C@H](CO)NC(=O)[C@H](CC(C)C)NC(=O)[C@H](CCCNC(N)N)NC(=O)[C@@H]1CCCN1C(=O)CN)C(=O)N[C@@H](CO)C(=O)N[C@@H](Cc1ccc(O)cc1)C(=O)N[C@@H](C)C(=O)O (HELM PEPTIDE1{G.P.[NC(N)NCCC[C@H](N[*:1])C(=O)[*:2]].L.S.[NC(N)NCCC[C@H](N[*:1])C(=O)[*:2]].L.L.S.Y.A}$$$$V2.0),Kd,"protein: rat Tom20(translocases of outer mitochondrial membranes), PDB entry 1om2",20 µM (active)
CC(C)C[C@H](NC(=O)[C@H](CO)NC(=O)[C@H](CCCNC(N)N)NC(=O)[C@H](CC(C)C)NC(=O)[C@H](CO)NC(=O)[C@@H](NC(=O)[C@H](CC(C)C)NC(=O)[C@@H]1CCCN1C(=O)[C@H](Cc1ccc(O)cc1)NC(=O)[C@H](CC(C)C)NC(=O)[C@@H](N)CCC(=O)O)[C@@H](C)O)C(=O)O (H-ELYPLTSL[Orn(CH(NH2)2)]SL-OH),Kd,"protein: ALIX, PDB entry 2r02",8 µM (active)
H-NPGLAYGNPYS-OH,Kd,"protein: Galectin-8, PDB entry 4gxl",5.2 µM (active)
Ac-LPLYTSPSLPNITLGLP-OH,Kd,"protein: Ankyrin Repeat Domains of Human ANKRA2, PDB entry 3v31",1.6 µM (active)
CC[C@H](C)[C@H](NC(=O)[C@@H]1CCCN1C(=O)[C@H](CC(C)C)NC(=O)[C@@H](NC(=O)[C@H](CO)NC(=O)CN)[C@@H](C)O)C(=O)N1CCC[C@H]1C(=O)NCC(=O)N[C@H](C(=O)N1CCC[C@H]1C(=O)N1CCC[C@H]1C(=O)N1CCC[C@H]1C(=O)N[C@@H](CC(N)=O)C(=O)N[C@@H](Cc1ccc(O)cc1)C(=O)N[C@@H](CC(=O)O)C(=O)N[C@@H](CO)C(=O)N[C@@H](CC(C)C)C(=O)O)[C@@H](C)O (H-GSTLPIPGTPPPNYDSL-OH),Kd,"protein: Ubiquitin ligase Nedd4( WW? domain), PDB entry 1i5h",53 µM (active)
H-PLYTSPSLPNITLGLP-OH,Kd,"protein: DNA-binding protein RFXANK, PDB entry 3uxg",109 µM (active)
H-TCIYNPLFGS-OH,Kd,"protein: Sorting nexin-17 SNX17, PDB entry 4tkn",1.3 µM (active)
CCC(=O)C(=O)O,Kd,"protein: 4-HYDROXY-2-OXO-HEPTANE-1,7-DIOATE ALDOLASE, PDB entry 4b5t",470 µM (active)
CC(=O)N[C@H]1/C(=N/OC(=O)Nc2ccccc2)O[C@H](CO)[C@@H](O)[C@@H]1O,Kd,"protein: BETA-N-ACETYLHEXOSAMINIDASE, PDB entry 4azb",0.0577 µM (active)
same,Kd,"protein: BETA-N-ACETYLHEXOSAMINIDASE, PDB entry 4azg",0.079 µM (active)
same,Kd,"protein: BETA-N-ACETYLHEXOSAMINIDASE, PDB entry 4azi",0.0356 µM (active)
COc1ccc(C[C@H](NC(=O)[C@@H](C)NC(=O)CN2CCOCC2)C(=O)N[C@@H](Cc2ccccc2)[C@@H](O)[C@H](C)CO)cc1,Kd,"protein: yCP, PDB entry 4qlv",0.014 µM (active)
CCC[C@H](COc1ccc(-c2nc3ccccc3n2Cc2ccccc2)cc1)n1c(-c2ccccc2)nc2ccccc21,Kd,"protein: Retinal rod rhodopsin-sensitive cGMP 3',5'-cyclic phosphodiesterase subunit delta, PDB entry 4jvb",0.039 µM (active)
CSCC[C@H](NC(=O)[C@H](CCC(=O)O)NC(=O)[C@H](CCCNC(N)N)NC(=O)[C@@H](N)Cc1cnc[nH]1)C(=O)N[C@@H](C)C(=O)N[C@H](C(=O)N[C@@H](CC(=O)O)C(=O)N[C@@H](CS)C(=O)N1CCC[C@H]1C(=O)O)C(C)C (H-H[Orn(CH(NH2)2)]EMAVDCP-OH),Kd,"protein: Par-6 PDZ domain, PDB entry 1x8s",8 µM (active)
C[C@H](NC(=O)CN)C(=O)N[C@@H](Cc1ccccc1)C(=O)N[C@@H](Cc1ccccc1)C(=O)N[C@@H](CO)C(=O)N[C@@H](C)C(=O)N[C@@H](CCCNC(N)N)C(=O)NCC(=O)N[C@@H](Cc1cnc[nH]1)C(=O)N[C@@H](CCCNC(N)N)C(=O)N1CCC[C@H]1C(=O)O (H-GAFFSA[Orn(CH(NH2)2)]GH[Orn(CH(NH2)2)]P-OH),Kd,"protein: fibrinogen-binding protein SdrG, PDB entry 1r17",0.379 µM (active)
CC[C@H](C)[C@H](NC(=O)[C@@H]1CCCN1C(=O)[C@H](CCCNC(N)N)NC(=O)[C@@H]1CCCN1C(=O)[C@H](Cc1cnc[nH]1)NC(=O)[C@@H](N)CO)C(=O)N[C@@H](CCCNC(N)N)C(=O)N[C@H](C(=O)O)C(C)C (H-SHP[Orn(CH(NH2)2)]PI[Orn(CH(NH2)2)]V-OH),Kd,"protein: Chaperone protein DnaK, PDB entry 4ezr",6.3 µM (active)
H-GSLLRVQAHIRKKMV-OH,Kd,"protein: Myosin A tail domain interacting protein MTIP-delta60, PDB entry 4r1e",0.052 µM (active)
CC[C@H](C)[C@H](NC(=O)[C@H](CO)NC(=O)[C@H](CCCNC(N)N)NC(=O)CNC(=O)[C@H](C)NC(=O)[C@H](CCC(=O)O)NC(=O)[C@H](CCCCN)NC(=O)[C@@H](NC(=O)[C@@H](NC(=O)[C@H](C)NC(=O)[C@@H](NC(=O)[C@H](CC(C)C)NC(=O)[C@H](CO)NC(=O)CN)C(C)C)[C@@H](C)O)C(C)C)C(=O)N[C@@H](Cc1cnc[nH]1)C(=O)N[C@@H](CCC(=O)O)C(=O)N[C@H](C(=O)N1CCC[C@H]1C(=O)N[C@@H](CCCNC(N)N)C(=O)O)[C@@H](C)CC (H-GSLVATVKEAG[Orn(CH(NH2)2)]SIHEIP[Orn(CH(NH2)2)]-OH),Kd,"protein: the BTB domain from B-cell lymphoma 6 protein(BCL6), PDB entry 1r2b",11.4 µM (active)
CSCC[C@H](NC(=O)[C@H](Cc1cnc[nH]1)NC(=O)[C@@H](NC(=O)[C@H](CCCCN)NC(=O)[C@H](C)NC(=O)[C@H](CO)NC(=O)[C@H](C)NC(=O)[C@@H](N)CCCNC(N)N)[C@@H](C)O)C(=O)N[C@@H](Cc1ccc(O)cc1)C(=O)N1CCC[C@H]1C(=O)N[C@H](C(=O)N[C@@H](CCCNC(N)N)C(=O)N[C@@H](CC(N)=O)C(=O)N[C@@H](Cc1ccc(O)cc1)C(=O)N[C@@H](CO)C(=O)N1CCC[C@H]1C(=O)O)C(C)C (H-[Orn(CH(NH2)2)]ASAKTHMYPV[Orn(CH(NH2)2)]NYSP-OH),Kd,"protein: ezrinradixinmoesin (ERM) proteins, PDB entry 2emt",0.201 µM (active)
CSCC[C@H](NC(=O)[C@H](CCCCN)NC(=O)[C@@H](NC(=O)[C@H](Cc1ccc(O)cc1)NC(=O)[C@@H](NC(=O)CNC(=O)[C@@H](NC(=O)[C@@H](N)[C@@H](C)O)[C@@H](C)O)C(C)C)C(C)C)C(=O)N1CCC[C@H]1C(=O)N1CCC[C@H]1C(=O)O (H-TTGVYVKMPP-OH),Kd,"protein: AP50, PDB entry 1h6e",0.7 µM (active)
CC(C)C[C@H](NC(=O)[C@H](CCC(=O)O)NC(=O)[C@@H](N)CCCNC(N)N)C(=O)N[C@@H](CC(C)C)C(=O)N1CCC[C@H]1C(=O)N[C@@H](CCC(=O)O)C(=O)N[C@@H](CC(C)C)C(=O)N1CCC[C@H]1C(=O)N[C@@H](Cc1cnc[nH]1)C(=O)N1CCC[C@H]1C(=O)N1CCC[C@H]1C=O (H-[Orn(CH(NH2)2)]ELLPELPHPP-aldehyde),Kd,"protein: MIT domain of Saci1372 (Vps4), PDB entry 2w2u",35 µM (active)
